Assay results reported in PubChem BioAssay AID743360 (Molecular Libraries Program, Specialized Chemistry Center, …, 2014).
Calls of active or inactive are those of the source.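 How the source made its calls: active means calcium retention capacity relative to untreated control above about 1.1 ratio (limit read from the data); inactive means the rest.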

Assay: mitochondrial Ca2+ retention capacity increase – biochemical, dry powder samples, uHTS hits, Calcium Green-5N, dose response (AID 743360)
Conditions: isolated mitochondria, Ca retention capacity

CRC/CRC0 ratio at 12.5 uM (higher = more inhibition), inactive:
O=S(=O)(Nc1ccc(CN2CCCCC2)cc1)c1cc(Cl)cc(Cl)c1 1.07
C[C@@H]1CCC[C@H](C)N1CCCC(=O)c1ccc(Br)cc1 1.01
CN1CCN(c2ccc(NC(=O)c3ccc(OCc4ccccc4)cc3)cc2)CC1 1.08
O=C(Nc1ccc(F)cc1F)c1cc(-c2ccccc2)on1 > 1
COc1ccc(Cl)c(C(=O)Nc2ccc(CN3CCCCC3)cc2)c1 > 1
O=C(Nc1ccc(Cl)cc1)c1cc(-c2ccccc2)on1 > 1
O=C(Nc1ccc(Br)cc1)c1cc(C2CC2)on1 1.06
Cc1ccc(-c2cc(C(=O)Nc3cccc(Cl)c3)no2)cc1 > 1
O=C(Nc1ccc(OCc2ccccc2)c(Cl)c1)c1cc(-c2cccc(O)c2)on1 > 1
O=S(=O)(Nc1ccc(CCN2CCCCC2)cc1)c1ccc(F)c(Cl)c1 1.07
COc1ccc(Cl)cc1S(=O)(=O)Nc1ccc(CCN2CCN(C)CC2)cc1 1.03
CCN(CC)c1ccc(NC(=O)c2ccc(OC)c(Cl)c2)cc1 0.976
COc1ccccc1C(=O)Nc1ccc(CN2CCCCC2)cc1 1.05
COc1ccc(NC(=O)c2cc(Cl)cc(Cl)c2OC)cc1 > 1
COc1ccc(Cl)cc1S(=O)(=O)Nc1ccc(CN2CCCCC2)cc1 1.05
COc1ccc(Cl)cc1S(=O)(=O)Nc1ccc(CN2CCN(C)CC2)cc1 1.03
O=S(=O)(Nc1ccc(CN2CCCCC2)cc1)c1ccc(F)c(Cl)c1 1.07
COc1ccc(Cl)cc1C(=O)Nc1cccc(CN2CCN(C(=O)OC(C)(C)C)CC2)c1 1.08
Cc1cc(NC(=O)c2ccc(-n3cnnc3)cc2)no1 > 1

CRC/CRC0 ratio at 12.5 uM (higher = more inhibition), active:
COc1ccc(Cl)cc1C(=O)Nc1ccc(CN2CCCCC2)cc1 1.8
COc1ccc(Cl)cc1C(=O)Nc1ccc(CN2CCN(C)CC2)cc1 1.24
COc1c(Cl)cccc1NC(=O)c1cc(-c2cccc(O)c2)on1 1.82
O=C(Nc1cc(Cl)ccc1F)c1cc(-c2cccc(O)c2)on1 6.53
O=S(=O)(Nc1ccc(CCN2CCCCC2)cc1)c1cccc(Cl)c1 1.12
CC(C)C1CCN(CCCC(=O)c2ccc(Br)cc2)CC1 1.16
COc1ccc(Cl)cc1C(=O)Nc1ccc(CN2CCNCC2)cc1 1.65
COc1ccc(Cl)cc1C(=O)Nc1ccc(CCN2CCCCC2)cc1 1.51
COc1ccc(NC(=O)c2cc(-c3cccc(O)c3)on2)cc1Cl 3.26
COc1ccc(Cl)cc1C(=O)Nc1ccc(N2CCN(C)CC2)cc1 1.2
CN1CCN(Cc2ccc(NC(=O)c3cccc(OCc4ccccc4)c3)cc2)CC1 2.26
COc1ccc(Cl)cc1C(=O)Nc1cccc(CN2CCNCC2)c1 1.52
COc1ccc(Cl)c(C(=O)Nc2ccc(CN3CCN(C(=O)OC(C)(C)C)CC3)cc2)c1 1.37
CCCc1cc(C(=O)Nc2c(F)cc(F)cc2Br)no1 1.13
